Shown are actives, neighbours in structure and some others; about 5.9% of the full set was active somewhere.
HSF1 activator: increases HSF-1 driven luciferase reporter signal; NIH3T3-HGL HSF-1 luciferase reporter, MG132, 8 h; 100% = twice DMSO control signal; activation, % at 9 µM; 300,000 compounds, 1.7% hits;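 active = mean replicate activation of at least 50% with a set share of replicates each reaching 50%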
NR0B1 inh: inhibits human nuclear receptor DAX1. inhibition, % at 6.75 µM. HEK293 Gal4-DAX1 luciferase reporter, luminescence. 340,000 compounds, 0.99% hits. AID 504766;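 active = inhibition above the mean over all tested compounds plus 3 SD, cut at about 4.2% in these data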;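 also: inhibition shows as a rise in luminescence from relieved DAX1 repression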
FXN GAA850 act: frataxin GAA850 promoter activation | HEK293 lucGAA850 FXN promoter luciferase reporter, 24 h; percent of 10 µM SAHA response | activation, % at 6 µM | 360,000 compounds, 0.56% hits;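 active = activation above the average of all compounds screened plus 3 SD, cutoff fixed separately per campaign, cut at about 7.5% in these data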
AHR activator: human AHR activation. P35869. AHR-responsive luciferase reporter cells, luminescence. activation, % at 5 µM. 320,000 compounds, 2.5% hits. AID 2796; in the data active = activation above about 47%
Target sequence (P35869 whole entry, looked up): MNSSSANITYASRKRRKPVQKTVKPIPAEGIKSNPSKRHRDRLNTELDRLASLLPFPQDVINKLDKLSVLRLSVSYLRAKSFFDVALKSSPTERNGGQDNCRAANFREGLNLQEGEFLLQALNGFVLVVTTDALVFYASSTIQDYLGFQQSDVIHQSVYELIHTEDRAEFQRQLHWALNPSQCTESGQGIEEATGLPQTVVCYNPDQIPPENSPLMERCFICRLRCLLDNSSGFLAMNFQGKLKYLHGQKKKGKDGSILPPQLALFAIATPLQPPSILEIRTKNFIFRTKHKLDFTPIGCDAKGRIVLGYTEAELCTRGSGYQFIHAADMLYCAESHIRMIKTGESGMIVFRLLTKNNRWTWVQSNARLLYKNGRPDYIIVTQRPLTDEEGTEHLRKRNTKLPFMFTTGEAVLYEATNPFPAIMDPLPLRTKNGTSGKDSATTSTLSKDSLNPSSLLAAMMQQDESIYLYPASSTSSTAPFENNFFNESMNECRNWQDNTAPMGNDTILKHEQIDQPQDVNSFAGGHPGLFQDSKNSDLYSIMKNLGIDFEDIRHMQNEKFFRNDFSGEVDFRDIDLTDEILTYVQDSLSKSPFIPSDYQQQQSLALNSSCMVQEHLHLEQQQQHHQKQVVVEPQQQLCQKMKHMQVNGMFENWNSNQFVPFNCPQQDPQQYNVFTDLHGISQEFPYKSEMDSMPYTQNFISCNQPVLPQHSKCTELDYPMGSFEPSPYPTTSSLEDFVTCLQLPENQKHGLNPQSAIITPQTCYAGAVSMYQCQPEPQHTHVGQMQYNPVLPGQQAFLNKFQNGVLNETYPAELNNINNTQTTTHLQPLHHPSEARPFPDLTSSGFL
HSF1 inh: HSF1 inhibition. AID 2098. NIH3T3-HGL HSE-luciferase, MG132-induced, luminescence 8 h; stronger effect = lower value. activity change, negative = inhibition, % at 7.5 µM (by protocol). 300,000 compounds, 0.77% hits;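 active = more than half of replicate wells show activity change below -50%, luminescence cut by over half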;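 also: luciferase reports HSF-1 transcriptional activity via heat shock element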
HSP90 inh: inhibitors of HSP90 luciferase refolding in rabbit reticulocyte lysate; 290,000 compounds, 0.91% hits; luciferase refolding luminescence, 3 h; inhibition, % at 5.6 µM;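 active = inhibition above the screen-wide mean plus 3 SD, computed separately per campaign, cut at about 16% in these data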;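 also: inhibitors lower the luminescence because luciferase stays unfolded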
Hits are given with their value; . = inactive; / = not tested or not shown.

SMILES	HSF1 activator	NR0B1 inh	FXN GAA850 act	AHR activator	HSF1 inh	HSP90 inh
O=C(CN1CCN(c2ccc(F)cc2)CC1)NCc1ccc(Cl)cc1	.	.	.	.	.	.
CCN1C(=O)[C@H]2[C@@H](c3ccc(C)cc3)N[C@]3(CCCN(CCC(C)C)C3=O)[C@H]2C1=O	/	.	.	/	/	/
CC(C)c1onc(C(=O)NCCc2ccccc2)c1[N+](=O)[O-]	61	.	.	.	.	.
N/C(Cc1ccc(Cl)cc1Cl)=N\OC(=O)c1ccccc1F	68	.	.	.	.	.
CC(=O)Nc1ccc(N/C=C/C(=O)C(C)(C)C)cc1	62.6	.	.	.	.	.
Cc1cccc(-n2c(=O)[nH]c3c(C(N)=O)nc(C(C)C)nc32)c1	.	.	.	53.1	.	.
CCCCCCC(=O)Nc1nc(C)c(-c2csc(Nc3ccc(Cl)cc3)n2)s1	.	.	.	62.2	.	.
COCCC(=O)Nc1ccc2c(c1)CN(C(=O)CSC)CC2	.	.	.	.	.	.
O=C(NC(=S)Nc1ccccc1C(F)(F)F)c1ccccc1F	76	.	.	.	.	.
Cc1nc(C(=O)NNC(=O)c2ccccc2)c(C(F)(F)F)o1	.	4.3	.	.	.	.
CC(=O)c1ccc(NC(=O)[C@@H]2CCCN2C2=NS(=O)(=O)c3ccccc32)cc1	/	.	.	.	/	/
O=C(Nc1cccc(Cl)c1)NC1CC2CCC(C1)N2Cc1cccs1 (stereo unspecified)	.	4.6	.	.	.	.
COc1ccc(-n2nc3ccccc3n2)cc1	.	.	.	.	.	.
COc1ccc(-c2noc(-c3cc4ccccc4oc3=O)n2)cc1	.	/	/	.	.	.
COc1cc(F)ccc1-c1csc(C(NC(C)=O)c2cccc(F)c2)n1 (stereo unspecified)	/	/	.	/	/	/
CS(=O)(=O)c1ccc2nc(NC(=O)Nc3cccc(Cl)c3)sc2c1	99	.	.	.	.	.
C=CCc1cc(Cl)ccc1OCCNCCCOC	.	7.1	.	.	.	.
CC1CCN(C(=O)Nc2ccc3nsnc3c2)CC1	57	.	.	.	.	.
O=C(Nc1ccn(CCCNCC(c2ccccc2)c2ccccc2)c(=O)n1)OCc1ccccc1	/	4.4	.	/	/	/
COc1ccc(C2=NCCn3nc4cc([N+](=O)[O-])ccc4c32)cc1	.	.	.	.	-66.0	/
COc1ccc(S(=O)(=O)N2CCN(C(=O)c3ccc(=O)[nH]n3)CC2)cc1OC	/	7.5	.	/	/	/
COC(=O)[C@H]1C[C@H]1[C@@H](NC(=O)c1ccc[nH]1)c1ccccc1	.	.	.	.	.	/
CCN(CC)c1ccc(NC(=O)CSc2nc3ccccc3c(=O)n2-c2cc(S(=O)(=O)N(C)C)ccc2C)cc1	.	.	.	.	.	16.4
CC(=O)Nc1cc(C)c2nc(NC(C)=O)sc2c1	.	8.3	.	.	.	.
CCOc1ccc(NS(=O)(=O)c2cc(NC(=O)CCC(=O)c3cccs3)ccc2Cl)cc1	.	5.8	.	.	.	.
SMILES	HSF1 activator	NR0B1 inh	FXN GAA850 act	AHR activator	HSF1 inh	HSP90 inh
Cc1nc(S/C(=C/c2ccc(-c3ccc(C(=O)O)cc3)o2)C(=O)O)n[nH]1	.	.	.	.	.	.
O=C(Nc1ccc(-c2nc3ccccc3[nH]2)cc1)c1ccc2c(c1)OCO2	.	.	.	.	.	.
C[C@@H]1CN([C@H](C)CO)C(=O)c2cc(Br)cnc2O[C@@H]1CN(C)C(=O)Nc1cccc(F)c1	/	.	.	/	/	/
CSc1nc(NC(C)(C)C)nc(Oc2ccc(=O)[nH]n2)n1	52	.	.	.	.	.
CCOC(=O)C1=C(COC(=O)CSc2ccc(C)cc2C)NC(=O)NC1C (stereo unspecified)	/	.	.	/	/	/
COc1ccc(C(=O)C2CCCN(S(=O)(=O)N(C)C)C2)c(C)c1 (stereo unspecified)	.	.	.	.	.	.
CCCS(=O)(=O)NC(=O)C1(C)CCN(C(=O)c2ccco2)C1 (stereo unspecified)	/	/	.	/	/	/
Cc1ccc(N=C2NC(=O)/C(=C\c3ccco3)S2)cc1	.	.	.	.	.	.
CC(CCc1ccccc1)N1CCN(C)CC1 (stereo unspecified)	.	.	.	.	.	.
O=C(CN1C(=O)CC(c2ccccc2)=Nc2ccccc21)NCc1ccccc1	.	.	.	.	.	.
Cc1nc2c3ccccc3nc(NNC(=O)CCC(=O)NCCC(C)C)n2n1	.	.	.	.	.	.
Cc1ccc2c(CC(=O)N3CCc4ccccc43)coc2c1	77.1	.	.	.	.	.
Cc1[nH]c2ccccc2c1C(=O)COc1ccccc1F	.	.	.	63	.	.
Cc1cc(/C=C2\C(=N)N3N=CSC3=NC2=O)c(C)n1Cc1ccccc1	.	5.4	.	.	.	.
CN(C)C=NC(=O)c1cc(C(=O)c2ccccc2Cl)c[nH]1	.	.	.	.	.	.
O=C1Nc2ccccc2/C1=N\N=C\c1ccc(O)c(O)c1	.	4.5	.	.	.	.
CC(C)c1ccc(NC2CCCN(C(=O)c3ccoc3)C2)cc1 (stereo unspecified)	.	.	.	.	.	.
Cn1c(/C(C#N)=C(\O)c2ccc([N+](=O)[O-])cc2)nc2ccccc21	.	.	.	.	.	.
O=C(c1ccc(Br)cc1)N1CCN(c2ncccn2)CC1	.	.	.	.	.	/
Cc1ccc(C#N)c(SCc2ccccc2F)n1	.	/	.	.	.	.
COc1ccc(C2=NN(CCC(=O)NC3CCCCC3C)C(=O)CC2)cc1 (stereo unspecified)	/	.	.	/	/	/
Fc1ccc2c(c1)[C@H]1OCC[C@H]1[C@@H](c1ccco1)N2	.	.	.	.	.	.
O=C(Nc1ccc(-c2nc3ncccc3o2)cc1)c1ccc([N+](=O)[O-])o1	150.8	.	.	.	.	.
COc1cccc(CN(C)C(=O)c2cc(COc3ccc(-n4cncn4)cc3)on2)c1	.	.	.	.	.	.
Cc1cc(NC(=O)c2ccc([N+](=O)[O-])o2)ccc1NC(=O)c1ccco1	72	.	.	/	.	.
SMILES	HSF1 activator	NR0B1 inh	FXN GAA850 act	AHR activator	HSF1 inh	HSP90 inh
COc1ccc(CCNC(=O)C(C)SCC(=O)Nc2ccc(F)cc2)cc1 (stereo unspecified)	/	.	.	.	/	/
COc1ccc(OC)c(-c2cc(C(=O)N/N=C/c3ccc(F)cc3)c3ccccc3n2)c1	.	/	.	.	.	/
COc1ccccc1NC(=O)c1ccc2c(c1)N(CC#N)C(=O)C(C)(C)O2	.	.	.	62	.	.
O=C1C=C(CCc2ccccc2)CCC1	/	.	.	/	/	/
CSc1ccc(C2C(C#N)=C(N)N(c3ccccc3)C3=C2C(=O)CCC3)cc1 (stereo unspecified)	58	.	.	.	.	.
C/C(=N\NC(=O)c1ccccc1)c1c(C)[nH]n(-c2ccccc2)c1=O	.	4.8	.	.	.	.

Compound activity deposited in PubChem by several laboratories.
